In this test the test system is Trypanosoma brucei. Briefly: Trypanosoma brucei 72 hour study. In kind it is functional, organism-based. Also on record: scale not given: in the data most compounds retested in dose-response had high values.

Structures are written as SMILES. The whole screen tested about 66,000 compounds, of which about 960 (1.5%) showed an effect of 50% or more. This excerpt belongs to a sample that is enriched for strong results.

Results on 47 compounds are retold here after ChEMBL document CHEMBL3988442, “University of Dundee, Small-Polar-MMV Screening Library” (2021).

As for `Cc1nc[nH]c1CN1CCN(C(=O)CCC(F)(F)F)[C@H]2CS(=O)(=O)C[C@H]21`, the “Percent Effect” value (30 µM, 30.03 µM) is 50.6%.
As to `O=C(COCC(F)(F)F)NS(=O)(=O)c1ccc2c(c1)OCCCO2`, under “30.3 µM, […]”, the “Percent Effect” value was -2.455%.
On the same count and under the same terms, the same measure for `CCCN(C(=O)c1ccncc1)c1nc2c(s1)CCc1c-2cnn1C`: 55.53%.
Same read-out and setting: the same measure for `Cl.O=S(=O)(N1CCCC1)N1C[C@@H](c2cccc(F)c2)[C@@H]2NCCCCC[C@H]21`: -12.23%; for `CC(=O)Nc1nc(C(=O)NCCOc2ccccc2F)cs1`: -41.52%.
Consider `Cc1cnn(CCC(=O)N2CCN(C(=O)C(C)C)[C@@H]3CS(=O)(=O)C[C@@H]32)c1`, for which, where the note is “30 µM, 30.03 µM”, the “Percent Effect” value was 31%.
Take `CCn1nc(C)c(-c2cncn2CCN(C)C2CCCC2)c1C.Cl`: under “30.3 µM, […]”, the “Percent Effect” value is recorded as -4.685%.
On the same count and under the same terms, next, `CCCN(C(=O)c1cccnc1)c1nc2c(s1)CCc1c-2cnn1C`: 48.91%; `COCCN1CCC(CNC(=O)Nc2ccc(F)c(Cl)c2)C1` (stereo not drawn): 73.54%; `COc1ccc(CNc2ncc(-c3cc(C)no3)c(C(C)C)n2)cc1`: 46.49%.
Still for that read-out and setting: next, `O=C(O)C(F)(F)F.c1cnc(N2CCC3(CC2)CN(CC2CC2)c2ccccc23)nc1`: 99.63%.
Turning to `CC(C)NC(=O)[C@H]1C[C@@H]2CN(C(=O)NCc3ccccc3)C[C@H]1O2`, the “Percent Effect” value (30 µM, 30.03 µM) is listed as 43.99%.
On the same count and under the same terms, the same measure for `Cc1cnc2c(c1NCc1ccc3c(c1)OCO3)c(=O)n(C)c(=O)n2C`: -27.04%.
On to `COc1ccc(CN2CCCCC2c2n[nH]cc2-c2cc(C)no2)cc1.Cl` (stereo not drawn), for which the “Percent Effect” value (30.3 µM, […]) was 57.52%.
With `COc1ccc2c(c1)CN(c1cc(N3CCCC3CO)ncn1)CC2` (stereo not drawn), the “Percent Effect” value (30.3 µM, […]) was 27.38%.
The same measure, in the same setting: the same measure for `Cc1noc([C@]23COC[C@H]2CN(C(=O)COC2CCCC2)C3)n1`: -59.73%; for `O=C1NCC2(CCCN(CCc3ccccc3)C2)Oc2ccccc21` (stereo not drawn): -38.35%.
Still for that read-out and setting: next, `Cl.Cl.O=C([C@H]1CCCN1)N1CC2(CCNCC2)c2cc(Cl)ccc21`: 11.24%.
With `CN(c1ccc(C(=O)NCCCN2CCCCC2)c(Cl)c1)S(C)(=O)=O`, the “Percent Effect” value (30 µM, 30.03 µM) is given as -14.39%.
`CC(C)(C)c1nc(CC(=O)NC2CCN(C3CC3)C2)cs1` (stereo not drawn): for the setting “30.3 µM, […]”, the “Percent Effect” value was 99.7%.
Still for that read-out and setting: next, `CC(=O)N1CCC(c2n[nH]cc2-c2ccnc(N)c2)C1` (stereo not drawn): -2.575%; `CC(C)Nc1cc(-c2c[nH]nc2C2CCN(C(=O)C3CC3)C2)ccn1` (stereo not drawn): 99.82%.
On the same count and under the same terms, the same measure for `CC(C)c1nc(CNC2CCN(S(C)(=O)=O)CC2)cs1`: -4.773%.
On to `CC(C)Cn1ccc2c(NC(=O)c3n[nH]c4c3CCC4)cccc21`, for which, under “30 µM, 30.03 µM”, the “Percent Effect” value is listed as 8.967%.
For `CCc1nc(C2CCCN2C(=O)c2cc[nH]n2)no1` (stereo not drawn), the “Percent Effect” value by setting is: (10 µM) -9.958%; (30.3 µM, […]) 8.971%.
With `O=C(NCc1ccco1)N1CCC(n2ccc(C(F)(F)F)n2)CC1`, where the note is “30 µM, 30.03 µM”, the “Percent Effect” value is on record as -15.14%.
The same measure, in the same setting: next, `O=C(O)C(F)(F)F.c1coc(CN2CC[C@H]3O[C@@H](COCC4CC4)CC[C@H]32)c1`: -38.88%; `Cc1nc(CN2C(=O)CC[C@@H]3[C@H]2CCN3C2CCOCC2)cs1.O=C(O)C(F)(F)F`: -42.08%; `CC(=O)N1CCC2(CC1)CCN(C(=O)c1cccc(C(F)(F)F)c1)C2`: 38.42%.
Take `Cc1nccc(NCc2cncc3c2CCN(CC2CC2)C3)n1.Cl.Cl`: where the note is “30.3 µM, […]”, the “Percent Effect” value was -82.02%.
With `COc1cccc(S(=O)(=O)CCN2CCN(CC(F)F)CC2)c1`, the “Percent Effect” value (30.3 µM, […]) came out at 100.9%.
The same measure, in the same setting: the same measure for `COCCN1CCN(CCS(=O)(=O)c2cccc(OC)c2)CC1`: -9.149%; for `COc1cccc(S(=O)(=O)CCN2CCN(CCO)CC2)c1`: 19.12%.
`O=C(NCC1CC1)[C@@H]1CCO[C@@H]2CCN(Cc3ccsc3)C[C@H]21.O=C(O)C(F)(F)F`: the “Percent Effect” value (30.3 µM, […]) was -183.8%.
For the compound `O=C1CC(c2cccc(O)c2)c2c(c(C(=O)O)cn2-c2ccccc2)N1` (stereo not drawn), the “Percent Effect” value (30 µM, 30.03 µM) is reported as 55.14%.
The same measure, in the same setting: the same measure for `O=C1CC(c2ccccc2)c2c(c(C(=O)O)cn2-c2ccccc2)N1` (stereo not drawn): -0.2399%.
Still for that read-out and setting: the same measure for `O=C1CC(c2ccc(O)cc2)c2c(c(C(=O)O)cn2-c2ccccc2)N1` (stereo not drawn): -5.69%; for `CC(=O)N1CCC2(CCN(C(=O)c3cccc(C(F)(F)F)c3)CC2)C1`: -21.66%; for `Cc1ccc(NC(=O)Cn2cc(I)cn2)cc1C`: -62.87%.
Same read-out and setting: the same measure for `COC(=O)CNC(=O)CCc1cc(Cl)cs1`: 30.07%.
For the compound `CC(C)NC(=O)CCNC(=O)CCc1cc(Br)cs1`, the “Percent Effect” value (30 µM, 30.03 µM) is -16.2%.
The same measure, in the same setting: the same measure for `CC(C)NC(=O)CCNC(=O)CCc1cc(Cl)cs1`: 67.45%.
With `CC(C)CN1C(=O)C2(CCN(Cc3ccoc3)C2)c2ccccc21.O=C(O)C(F)(F)F` (stereo not drawn), the “Percent Effect” value (30.3 µM, […]) was -10.51%.
Turning to `CC(C)CN1C(=O)C2(CCN(Cc3ccc(F)cc3)C2)c2ccccc21` (stereo not drawn), the “Percent Effect” value (30.3 µM, […]) worked out at 100.2%.
Regarding `Cc1ccc(CN2CCC3(C2)C(=O)N(CC(C)C)c2ccccc23)s1` (stereo not drawn), the “Percent Effect” value (30 µM, 30.03 µM) is -8.12%.
On to `COCCN1CCC2(CC1)CC(NC(=O)COC)c1ccccc1O2.O=C(O)C(F)(F)F` (stereo not drawn), for which the “Percent Effect” value (30.3 µM, […]) was -14.34%.
Same read-out and setting: the same measure for `CN(C)C(=O)c1n[nH]c2c1CN(CC1CCC1)C2.O=C(O)C(F)(F)F.O=C(O)C(F)(F)F`: -41.36%.
